For some of these results: Measured potencies and affinities stand elsewhere.

In ChEMBL document CHEMBL3988442, “University of Dundee, Small-Polar-MMV Screening Library” (2021) one finds Percent Effect data, which are given here for eleven compounds.

What all share (parameters): scale not given: direction of the effect not stated beside the values
Test [1] has as its target Protein translocase subunit SecA (Escherichia coli (strain K12)) (UniProt P10408). Description: Assay to Identify E. coli SecA ATPase Inhibitors. Format: functional. The settings on record: 30 µM.
Test [2] concerns the target T1, Ubiquitin-activating enzyme e1, putative (Leishmania donovani (strain BPK282A1)) (UniProt E9BSI1).
T1 sequence (whole entry): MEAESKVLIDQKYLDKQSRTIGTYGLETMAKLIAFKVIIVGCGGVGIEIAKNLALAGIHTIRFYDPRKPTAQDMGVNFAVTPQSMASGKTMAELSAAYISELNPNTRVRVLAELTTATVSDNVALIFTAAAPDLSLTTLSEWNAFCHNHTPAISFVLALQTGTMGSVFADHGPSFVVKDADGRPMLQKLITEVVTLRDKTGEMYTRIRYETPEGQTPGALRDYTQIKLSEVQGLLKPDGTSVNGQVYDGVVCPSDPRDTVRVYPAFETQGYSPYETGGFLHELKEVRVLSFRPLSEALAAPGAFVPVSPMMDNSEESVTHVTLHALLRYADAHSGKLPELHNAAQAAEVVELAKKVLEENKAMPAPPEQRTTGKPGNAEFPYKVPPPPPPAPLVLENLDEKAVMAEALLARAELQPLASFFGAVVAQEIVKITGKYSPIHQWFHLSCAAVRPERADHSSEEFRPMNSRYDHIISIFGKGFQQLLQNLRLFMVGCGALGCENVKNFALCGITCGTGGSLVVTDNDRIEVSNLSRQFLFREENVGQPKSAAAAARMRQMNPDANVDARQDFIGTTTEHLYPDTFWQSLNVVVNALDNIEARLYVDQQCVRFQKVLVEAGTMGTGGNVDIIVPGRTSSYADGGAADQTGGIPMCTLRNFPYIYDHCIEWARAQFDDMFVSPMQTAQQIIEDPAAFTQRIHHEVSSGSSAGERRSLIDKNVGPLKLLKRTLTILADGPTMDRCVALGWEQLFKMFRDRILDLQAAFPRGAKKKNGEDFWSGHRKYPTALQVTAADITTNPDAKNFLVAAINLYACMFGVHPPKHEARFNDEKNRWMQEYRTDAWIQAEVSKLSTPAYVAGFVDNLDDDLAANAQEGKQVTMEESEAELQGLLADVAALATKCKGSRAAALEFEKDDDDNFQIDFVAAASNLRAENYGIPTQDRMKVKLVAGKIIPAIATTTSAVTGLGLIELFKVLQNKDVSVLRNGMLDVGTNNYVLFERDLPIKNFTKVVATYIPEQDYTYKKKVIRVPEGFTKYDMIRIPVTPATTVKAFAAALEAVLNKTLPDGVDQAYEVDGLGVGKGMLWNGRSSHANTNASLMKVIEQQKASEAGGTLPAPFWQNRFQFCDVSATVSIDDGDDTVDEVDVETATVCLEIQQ
Description: Leishmania donovani Ubiquitin Activating Enzyme (LdE1). Format: functional. The conditions noted are these: 30 µM.

The target of test [3] is AMP-activated protein kinase, AMPK (Homo sapiens) (UniProt P54646+O43741+P54619+Q9UGJ0+Q9Y478+Q13131+Q9UGI9). Description: AMP-dependent Kinase enzyme assay. An in vitro enzyme assay that detects ADP turnover that is directly proportional to AMPK activity. This uses naive AMPK that is activated during the assay with MK-8722. Format: functional. The conditions noted are these: 30 µM.

Test [4] has as its target Sialic acid-binding Ig-like lectin 9 (Homo sapiens) (UniProt Q9Y336). Briefly: Hs-Siglec9 ALPHAscreen SOP 20170721. The settings on record: 10 µM.
Another test relates to Trypanosoma cruzi. Description: Trypanosoma cruzi phosphomannomutase and mannose-1-phosphate guanylyltransferase assay. Format: functional. The settings on record: 10 µM.
Test [5] addresses T2, Arginase-2, mitochondrial (Homo sapiens) (UniProt P78540).
T2 sequence (whole entry): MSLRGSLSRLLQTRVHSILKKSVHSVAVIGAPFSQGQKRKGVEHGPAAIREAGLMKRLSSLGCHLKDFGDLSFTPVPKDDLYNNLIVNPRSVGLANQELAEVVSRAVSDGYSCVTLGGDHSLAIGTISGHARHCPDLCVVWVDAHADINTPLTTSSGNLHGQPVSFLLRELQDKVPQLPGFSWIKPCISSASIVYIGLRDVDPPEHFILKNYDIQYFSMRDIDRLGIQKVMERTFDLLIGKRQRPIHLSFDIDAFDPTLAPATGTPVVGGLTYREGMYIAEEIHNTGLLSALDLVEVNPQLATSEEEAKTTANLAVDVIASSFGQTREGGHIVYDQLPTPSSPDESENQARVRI
Description: in vitro enzyme assay to detect the production of urea directly proportional to the activity of Arginase II. Note: in the data most compounds retested in dose-response had high values. The conditions noted are these: 33.3 µM. Type of test: functional.

Test [6] concerns the target T3, Proteasome subunit beta (Trypanosoma cruzi) (UniProt O96673).
T3 sequence (whole entry): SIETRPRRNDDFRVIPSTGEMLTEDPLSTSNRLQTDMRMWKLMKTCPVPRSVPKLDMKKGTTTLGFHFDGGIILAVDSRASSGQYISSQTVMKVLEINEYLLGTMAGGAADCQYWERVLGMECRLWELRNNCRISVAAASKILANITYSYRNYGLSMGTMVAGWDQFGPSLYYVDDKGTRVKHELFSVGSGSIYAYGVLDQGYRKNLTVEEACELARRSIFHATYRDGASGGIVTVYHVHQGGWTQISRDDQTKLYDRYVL
Description: Trypanosoma cruzi proteasome chymotrypsin-like activity (TcProtChymo) assay. Note: in the data most compounds retested in dose-response had high values. Format: functional. The conditions noted are these: 9.37 µM.

The species entered for another test is Homo sapiens. Briefly: To identify inhibition of the IFN signalling (Jak-Stat) pathway via expression of an eGFP reporter gene under the control of an IFN-stimulated response element (ISRE) containing MxA promoter. Type of test: functional. The conditions noted are these: 30 µM. (In a reporter assay the amount or activity of a reporter protein is the signal.)

Test [7] has as its target T4, Tyrosyl-tRNA synthetase, putative (Trypanosoma cruzi (strain CL Brener)) (UniProt Q4DSP6).
T4 sequence (whole entry): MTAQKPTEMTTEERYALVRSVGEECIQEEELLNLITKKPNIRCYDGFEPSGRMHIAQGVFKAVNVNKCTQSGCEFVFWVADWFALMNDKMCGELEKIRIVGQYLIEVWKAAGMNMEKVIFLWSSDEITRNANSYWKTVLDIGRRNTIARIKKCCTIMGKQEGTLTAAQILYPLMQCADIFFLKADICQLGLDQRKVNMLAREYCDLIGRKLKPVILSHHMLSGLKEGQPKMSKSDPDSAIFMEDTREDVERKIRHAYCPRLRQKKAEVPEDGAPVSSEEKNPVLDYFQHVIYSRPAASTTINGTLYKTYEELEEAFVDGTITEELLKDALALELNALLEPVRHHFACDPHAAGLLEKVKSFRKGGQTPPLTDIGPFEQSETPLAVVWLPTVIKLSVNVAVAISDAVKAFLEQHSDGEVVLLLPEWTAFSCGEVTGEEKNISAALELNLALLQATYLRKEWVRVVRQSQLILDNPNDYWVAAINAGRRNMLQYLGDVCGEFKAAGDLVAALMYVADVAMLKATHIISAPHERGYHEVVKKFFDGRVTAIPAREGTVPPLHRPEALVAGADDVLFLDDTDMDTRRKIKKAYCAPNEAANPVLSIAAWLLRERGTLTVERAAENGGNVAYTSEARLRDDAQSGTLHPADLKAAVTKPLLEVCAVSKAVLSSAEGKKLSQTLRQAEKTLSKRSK
Description: Trypanosoma cruzi tyrosyl tRNA synthetase (TcYRS) _High Tyrosine SOP. Note: in the data most compounds retested in dose-response had high values. The conditions noted are these: 30 µM. Format: functional.

For test [8], the target named is T4, Tyrosyl-tRNA synthetase, putative (Trypanosoma cruzi (strain CL Brener)). Description: Trypanosoma cruzi tyrosyl tRNA synthetase (TcYRS) SOP. The conditions noted are these: 30 µM. Type of test: functional.
Test [9] has as its target Chromo domain-containing protein 1 (Saccharomyces cerevisiae (strain ATCC 204508 / S288c) (Baker's yeast)) (UniProt P32657). Description: ScCHD-1 Enzyme Inhibition Assay. Note: in the data most compounds retested in dose-response had high values. Format: functional. The settings on record: 30 µM.

Chromo domain-containing protein 1 (Saccharomyces cerevisiae (strain ATCC 204508 / S288c) (Baker's yeast)), sequence (P32657 whole entry, the tested form may be a part): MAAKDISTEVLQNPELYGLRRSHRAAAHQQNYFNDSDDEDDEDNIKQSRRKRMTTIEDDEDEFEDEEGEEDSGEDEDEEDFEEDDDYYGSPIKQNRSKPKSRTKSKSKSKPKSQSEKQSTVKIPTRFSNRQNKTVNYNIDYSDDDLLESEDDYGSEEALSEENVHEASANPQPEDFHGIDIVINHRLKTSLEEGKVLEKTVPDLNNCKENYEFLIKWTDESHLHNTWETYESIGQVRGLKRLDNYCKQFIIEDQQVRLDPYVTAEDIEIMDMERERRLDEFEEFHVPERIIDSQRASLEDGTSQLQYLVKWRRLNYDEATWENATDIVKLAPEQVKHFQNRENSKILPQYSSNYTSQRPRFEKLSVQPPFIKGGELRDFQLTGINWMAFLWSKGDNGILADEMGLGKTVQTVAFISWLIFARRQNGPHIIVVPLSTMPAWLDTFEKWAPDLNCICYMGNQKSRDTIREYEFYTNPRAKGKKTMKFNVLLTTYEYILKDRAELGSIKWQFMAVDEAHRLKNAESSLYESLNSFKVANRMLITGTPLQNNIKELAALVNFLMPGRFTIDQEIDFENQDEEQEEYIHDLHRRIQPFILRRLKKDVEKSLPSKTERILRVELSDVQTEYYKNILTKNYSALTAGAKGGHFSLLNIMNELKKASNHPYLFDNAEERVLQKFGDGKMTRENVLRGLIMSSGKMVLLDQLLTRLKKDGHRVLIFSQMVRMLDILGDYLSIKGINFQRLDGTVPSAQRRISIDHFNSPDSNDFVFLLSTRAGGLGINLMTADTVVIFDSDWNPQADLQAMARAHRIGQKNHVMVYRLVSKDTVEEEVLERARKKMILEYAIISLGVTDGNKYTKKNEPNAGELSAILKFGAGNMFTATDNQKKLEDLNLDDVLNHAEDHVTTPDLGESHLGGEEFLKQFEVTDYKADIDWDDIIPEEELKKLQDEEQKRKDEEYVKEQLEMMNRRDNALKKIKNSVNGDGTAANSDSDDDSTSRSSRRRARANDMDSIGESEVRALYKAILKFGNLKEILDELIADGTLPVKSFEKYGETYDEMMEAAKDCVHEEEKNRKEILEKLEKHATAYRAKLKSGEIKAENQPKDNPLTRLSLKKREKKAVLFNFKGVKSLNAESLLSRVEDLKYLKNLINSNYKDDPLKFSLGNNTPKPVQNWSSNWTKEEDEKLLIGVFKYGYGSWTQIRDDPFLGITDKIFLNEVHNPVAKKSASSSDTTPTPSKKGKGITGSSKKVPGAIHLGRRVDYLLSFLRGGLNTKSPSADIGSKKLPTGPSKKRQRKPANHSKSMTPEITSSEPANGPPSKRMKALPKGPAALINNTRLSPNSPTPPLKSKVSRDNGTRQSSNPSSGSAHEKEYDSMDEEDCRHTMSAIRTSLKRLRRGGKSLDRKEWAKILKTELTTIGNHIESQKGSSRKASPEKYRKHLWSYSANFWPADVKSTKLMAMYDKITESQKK
Sialic acid-binding Ig-like lectin 9 (Homo sapiens), sequence (Q9Y336 whole entry): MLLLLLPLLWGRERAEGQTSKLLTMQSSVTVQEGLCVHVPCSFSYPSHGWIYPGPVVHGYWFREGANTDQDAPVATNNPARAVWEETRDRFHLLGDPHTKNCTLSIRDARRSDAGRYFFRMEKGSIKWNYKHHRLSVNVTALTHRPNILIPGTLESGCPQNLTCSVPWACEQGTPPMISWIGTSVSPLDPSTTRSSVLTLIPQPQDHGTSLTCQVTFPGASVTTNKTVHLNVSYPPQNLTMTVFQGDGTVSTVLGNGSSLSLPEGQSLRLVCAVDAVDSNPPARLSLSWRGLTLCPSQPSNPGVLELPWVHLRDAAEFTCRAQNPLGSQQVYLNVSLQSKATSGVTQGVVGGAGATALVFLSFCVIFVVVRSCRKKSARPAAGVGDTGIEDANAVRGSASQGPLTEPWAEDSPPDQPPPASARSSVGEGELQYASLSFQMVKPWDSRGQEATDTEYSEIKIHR
Protein translocase subunit SecA (Escherichia coli (strain K12)), sequence (P10408 whole entry): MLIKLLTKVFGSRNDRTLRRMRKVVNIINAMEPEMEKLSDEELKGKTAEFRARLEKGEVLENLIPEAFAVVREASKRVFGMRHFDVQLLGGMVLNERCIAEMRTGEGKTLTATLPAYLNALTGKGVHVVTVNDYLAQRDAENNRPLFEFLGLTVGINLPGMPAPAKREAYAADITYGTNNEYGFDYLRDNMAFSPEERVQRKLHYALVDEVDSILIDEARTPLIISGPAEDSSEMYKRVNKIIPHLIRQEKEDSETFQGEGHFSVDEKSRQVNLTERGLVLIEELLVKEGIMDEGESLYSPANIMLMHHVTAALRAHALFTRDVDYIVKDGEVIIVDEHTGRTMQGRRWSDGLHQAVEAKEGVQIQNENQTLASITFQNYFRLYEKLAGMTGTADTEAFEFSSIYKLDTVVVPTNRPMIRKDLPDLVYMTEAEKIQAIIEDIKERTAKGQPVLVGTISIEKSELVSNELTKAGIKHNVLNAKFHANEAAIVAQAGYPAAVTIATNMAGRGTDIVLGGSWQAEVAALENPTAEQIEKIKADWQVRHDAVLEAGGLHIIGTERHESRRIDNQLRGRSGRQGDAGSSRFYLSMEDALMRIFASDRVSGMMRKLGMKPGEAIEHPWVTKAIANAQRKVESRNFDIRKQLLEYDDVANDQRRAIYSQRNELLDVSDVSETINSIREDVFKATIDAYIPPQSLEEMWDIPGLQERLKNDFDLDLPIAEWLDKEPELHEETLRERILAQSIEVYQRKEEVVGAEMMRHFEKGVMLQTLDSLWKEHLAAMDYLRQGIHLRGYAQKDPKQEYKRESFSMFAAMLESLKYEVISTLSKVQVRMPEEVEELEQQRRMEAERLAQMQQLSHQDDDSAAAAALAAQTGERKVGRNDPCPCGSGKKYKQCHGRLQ

On to `N#Cc1ccccc1OCCN1CCCCC1Cn1cncn1` (stereo unspecified), for which the Percent Effect was -2.06% in test [1]; 5.41% in [2]; -28.6% in [3]; 8.52% in test [4]; 5.94% with Trypanosoma cruzi; -5.61% in test [5]. Further, the Percent Effect in [6] was 3.78%; in the test listed under Homo sapiens, -11.9%; in test [7], 12.3%; in test [8], 16.1%; in test [9], -11.1%.

Take `CN(Cc1ccco1)C[C@H]1OC[C@@H]2CCN(Cc3cccs3)C[C@@H]21`: the Percent Effect in [1] is 1.17%; in [2], -2.67%; in [3], 4.12%; in test [4] it was 7.42%; in the test on Trypanosoma cruzi, -3.28%; in test [5] it was -50.7%. Besides, the Percent Effect in test [6] was -3.59%; in the test listed under Homo sapiens, -15.4%; in test [7], -1.04%; in [8], -37.5%; in [9], -2.22%.

On to `O=C(NCC1OCCc2cn(CC3CC3)nc21)c1ccsc1` (stereo unspecified), for which the Percent Effect in [1] is -5.87%; in [2], 18.2%; in [3] it was 2.23%; in test [4], -1.55%; in the test on Trypanosoma cruzi, 3.65%; in [5] it was 1.94%. Also, the Percent Effect in test [6] was 12.2%; in the test filed under Homo sapiens, 8.57%; in test [7], 2.12%; in [8], 14.1%; in test [9] it was -7.27%.

As for `OC(CN1CCN(c2ncccn2)CC1)c1cccc(F)c1` (stereo unspecified), the Percent Effect in test [1] is -2.83%; in test [2] it was 13.5%; in test [3], -5.06%; in [4], 19.1%; in the test with Trypanosoma cruzi, 4.99%; in [5] it was 16.6%. Further, the Percent Effect in [6] is 2.49%; in the test filed under Homo sapiens it was 20.5%; in test [7] it was 6.45%; in [8], 16.1%; in test [9], -5.42%.

In the case of `Cc1cccc(CN2CCC3(CCCN(C(=O)c4ccsc4)C3)C2=O)n1` (stereo unspecified), the Percent Effect is -2.33% in test [1]; 0% in [2]; 10.5% in test [3]; -2.49% in test [4]; 0.0986% with Trypanosoma cruzi; -0.645% in [5]. The Percent Effect was 3.48% in [6]; -3.21% in the test listed under Homo sapiens; 3.17% in test [7]; 3.85% in test [8]; 87.7% in test [9].

With `Cc1cccc(N2CCN(CCNC(=O)c3ccnn3C)CC2)c1`, the Percent Effect in test [1] was 0.195%; in [2] it was 5.41%; in test [3] it was -1.81%; in test [4], -4.27%; with Trypanosoma cruzi, -4.88%; in test [5], 3.75%. For the same compound, the Percent Effect in [6] is 14.6%; in the test listed under Homo sapiens it was 6.3%; in test [7], 9.9%; in [8], 11%; in test [9], 5.87%.

Regarding `OCCn1nccc1C1CCN(CCCOc2ccc(F)cc2)CC1`, the Percent Effect was -5.89% in test [1]; 0% in test [2]; -3.35% in test [3]; 3.53% in test [4]; -0.28% in the test with Trypanosoma cruzi; -2.88% in test [5]. In addition, the Percent Effect in test [6] is -3.64%; in the test listed under Homo sapiens it was -5.47%; in test [7] it was 9.36%; in test [8], 16.1%; in test [9], -0.509%.

Consider `CCc1c(C)sc(NC(=O)CN2CCN(CC)CC2)c1C(=O)OC`, for which the Percent Effect in [1] is -1.97%; in [2] it was -12.5%; in [3], -2.07%; in [4] it was 3.39%; in the test on Trypanosoma cruzi, 2.62%; in test [5], 0%. Also, the Percent Effect in test [6] is -2.46%; in the test filed under Homo sapiens it was -12.9%; in test [7] it was 0%; in test [8], -2.56%; in [9], 2.67%.

Regarding `CCOCc1cccc(S(=O)(=O)N2CCSCC2)c1`, the Percent Effect is -3.9% in test [1]; 1.33% in [2]; 4.84% in [3]; 4.89% in [4]; -6.09% with Trypanosoma cruzi; 0.88% in test [5]. Moreover, the Percent Effect is 7.58% in [6]; 5.82% in the test listed under Homo sapiens; 4.23% in test [7]; -2.56% in test [8]; -3.83% in test [9].

Turning to `COc1cc(C(=O)N(Cc2cnn(C)c2)C(C)C)ccc1OCC(N)=O`, the Percent Effect in test [1] is -7.3%; in test [2] it was 18.4%; in test [3], -10.1%; in test [4], -6.52%; with Trypanosoma cruzi, -5.32%; in [5], 0%. Also, the Percent Effect is 10.4% in [6]; 9.36% in the test listed under Homo sapiens; 0.493% in test [7]; 6.17% in test [8]; -2.3% in test [9].

For the compound `CC(C)c1nnc2n1CCN(C(=O)c1ccc(CN(C)C)cc1)C2`, the Percent Effect is -3.27% in test [1]; -2.6% in test [2]; -13.6% in test [3]; -5.41% in [4]; -2.84% in the test on Trypanosoma cruzi; 1.47% in test [5]. Besides, the Percent Effect was 12.5% in test [6]; 22.6% in the test listed under Homo sapiens; 0.952% in test [7]; -2.35% in test [8]; -18.4% in test [9].
